Experimental data as given in paper PMC4336329 (PLoS ONE, 2015).
The whole screen tested about 310,000 compounds, of which about 14,000 (4.5%) showed an effect of 50% or more. Effects have a minus sign here. Shown is part of a subset that was picked to be rich in strong results.

These compounds were tested against human ether-à-go-go-related gene (hERG) potassium channel (human, UniProt Q12809) (assay: primary screen, population patch clamp on CHO cells stably expressing hERG; higher = less effect of the substance).
human ether-à-go-go-related gene (hERG) potassium channel, sequence (Q12809 whole entry, looked up): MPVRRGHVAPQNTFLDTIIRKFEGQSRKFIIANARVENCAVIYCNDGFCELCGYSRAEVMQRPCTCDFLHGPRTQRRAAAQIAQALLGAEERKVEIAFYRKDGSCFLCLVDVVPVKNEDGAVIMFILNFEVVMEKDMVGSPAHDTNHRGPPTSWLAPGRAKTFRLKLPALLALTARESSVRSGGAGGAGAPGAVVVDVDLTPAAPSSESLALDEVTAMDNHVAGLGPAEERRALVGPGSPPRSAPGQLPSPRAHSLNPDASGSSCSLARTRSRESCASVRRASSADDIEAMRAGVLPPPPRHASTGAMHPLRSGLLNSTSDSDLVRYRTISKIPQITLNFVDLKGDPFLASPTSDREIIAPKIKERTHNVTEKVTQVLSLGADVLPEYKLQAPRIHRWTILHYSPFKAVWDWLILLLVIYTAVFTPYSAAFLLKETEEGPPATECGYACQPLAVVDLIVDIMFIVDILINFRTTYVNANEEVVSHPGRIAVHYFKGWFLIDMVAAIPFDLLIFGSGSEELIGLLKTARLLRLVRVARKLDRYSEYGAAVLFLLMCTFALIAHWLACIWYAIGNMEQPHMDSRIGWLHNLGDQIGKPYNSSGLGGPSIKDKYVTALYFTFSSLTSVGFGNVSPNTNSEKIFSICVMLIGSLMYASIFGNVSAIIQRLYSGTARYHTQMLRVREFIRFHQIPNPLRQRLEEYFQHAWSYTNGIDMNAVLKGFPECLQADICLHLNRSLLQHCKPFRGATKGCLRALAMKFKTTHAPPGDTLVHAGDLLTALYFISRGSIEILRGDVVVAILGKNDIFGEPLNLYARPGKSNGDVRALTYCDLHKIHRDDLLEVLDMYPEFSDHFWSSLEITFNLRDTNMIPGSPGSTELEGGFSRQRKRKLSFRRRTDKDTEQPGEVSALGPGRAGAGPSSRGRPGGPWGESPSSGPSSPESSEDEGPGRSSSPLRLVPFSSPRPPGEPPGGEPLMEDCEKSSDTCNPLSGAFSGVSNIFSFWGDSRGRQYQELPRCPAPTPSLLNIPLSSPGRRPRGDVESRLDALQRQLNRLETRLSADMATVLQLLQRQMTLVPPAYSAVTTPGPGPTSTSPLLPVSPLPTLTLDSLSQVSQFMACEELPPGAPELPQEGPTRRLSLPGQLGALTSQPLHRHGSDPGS
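Note: peak tail current of the secondary pulse compared with the same well before compound.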

SMILES | hERG current change (%, negative = inhibition) at 10uM
Cc1c(CN2CCc3c([nH]c4ccccc34)C2C2CCCCC2)cnn1C (stereo not shown) | -38.7%
CN(C1CCCCC1)S(=O)(=O)c1cccc(C(=O)Nc2ccccn2)c1 | -53.7%
CS(=O)(=O)c1cccc(NC(=O)C2CCCN2S(=O)(=O)c2ccc(F)cc2)c1 (stereo not shown) | 7.77%
O=C(NC1CC2CCCC(C1)N2Cc1cccs1)N1CCOCC1 (stereo not shown) | -6.2%
COc1ccc(C(=O)NCC(C)(C)N2CCOCC2)cc1S(=O)(=O)N1CCCC1 | -8.82%
O=C(CCN1C(=O)/C(=C/C=C/c2ccccc2)SC1=S)Nc1nc2ccccc2s1 | 18.3%
CCCN1CCC(=O)N([C@H](CSc2ccccc2)c2ccccc2)CC1 | -77.2%
Cl.c1ccc(-c2csc(=Nc3cccnc3)n2CC2CCCO2)cc1 (stereo not shown) | -31.4%
COCCn1c(SCC(=O)Nc2ccc(S(N)(=O)=O)cc2)nc2ccccc21 | -32.1%
Cc1ccsc1C(=O)C1CCCN(Cc2cccn2-c2ccc(Cl)cn2)C1 (stereo not shown) | -77.6%
Cc1ccc(S(=O)(=O)N2CCC(=O)N(C(COCc3cccc(Cl)c3)C(C)C)CC2)cc1 (stereo not shown) | -35.2%
Cc1ccc(CSCCNC(=O)c2ccc(Cl)c(S(=O)(=O)N3CCOCC3)c2)cc1 | -40.5%
O=C(O)C(=O)O.O=C(c1ccco1)N1CCN(Cc2cccc3ccccc23)CC1 | -24.3%
O=C(O)c1cccc(CN2C(=O)SC(Nc3ccccc3)C2=O)c1 (stereo not shown) | 2.16%
CCOC(=O)C1C(=O)C=C(c2ccc([N+](=O)[O-])cc2)CC1c1ccccc1 (stereo not shown) | -63.5%
COc1ccc(CCNC(=O)c2ccc3c(c2)NC(=O)C(CSCc2cc(C)ccc2C)N3)cc1OC (stereo not shown) | 12.2%
COc1ccc(CCNC(=O)C2CCN(Cc3nc(-c4ccccc4F)oc3C)CC2)cc1OC | -45.4%
CCOc1ccc(N2C(=O)CC(N3CCN(c4ccc(Cl)cc4)CC3)C2=O)cc1 (stereo not shown) | 18.5%
Cc1oc(-c2cc3c(cc2Cl)OCO3)nc1CN1CCCC(C(=O)N2CCOCC2)C1 (stereo not shown) | -24.7%
Cc1ccsc1C(=O)C1CCCN(Cc2cn(C)nc2C)C1 (stereo not shown) | -40.9%
CCN1CCN(c2ncc(C(=O)Nc3cc(Cl)ccc3OC)c3ccccc23)CC1 | -61.5%
CC1CCN(c2nc3c(=O)[nH]c(N)nc3n2[C@@H]2O[C@H](CO)[C@@H](O)[C@H]2O)CC1 | 13.6%
COc1ccc(-n2c(-c3cccc(OC)c3)nc(=S)c3c2CCCC3)cc1 | 8.47%
COc1ccc(OCc2n(CC(=O)OC3CC(C)CCC3C(C)C)c3ccccc3[n+]2C)cc1.[Cl-] (stereo not shown) | -76.4%
CC(C)C(=O)c1cn(CC(=O)O)c2ccccc12 | 8.27%
Cc1ccc(S(=O)(=O)N2CCOCC2)cc1NC(=O)c1cc([N+](=O)[O-])ccc1N1CCOCC1 | -67.7%
COc1ccc(OC)c(C(=O)NC(CC(N)=O)c2ccc(NCCN3CCCC3)c([N+](=O)[O-])c2)c1 (stereo not shown) | 8.75%
O=[N+]([O-])c1ccc(-c2cn(-c3ccccc3F)c(=S)[nH]2)cc1 | -3.28%
